Measured values reported in PMC4336329 (PLoS ONE, 2015).
About 14,000 (4.5%) of roughly 310,000 compounds showed an effect of 50% or more. Effects have a minus sign here. The full list was thinned out, with strong results kept by preference.

The molecules below were run against human ether-à-go-go-related gene (hERG) potassium channel (human, UniProt Q12809) (assay: primary screen, population patch clamp on CHO cells stably expressing hERG; higher = less effect of the substance).
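Note: peak tail current of the secondary pulse compared with the same well before compound.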

Chain of human ether-à-go-go-related gene (hERG) potassium channel (Q12809 whole entry, looked up): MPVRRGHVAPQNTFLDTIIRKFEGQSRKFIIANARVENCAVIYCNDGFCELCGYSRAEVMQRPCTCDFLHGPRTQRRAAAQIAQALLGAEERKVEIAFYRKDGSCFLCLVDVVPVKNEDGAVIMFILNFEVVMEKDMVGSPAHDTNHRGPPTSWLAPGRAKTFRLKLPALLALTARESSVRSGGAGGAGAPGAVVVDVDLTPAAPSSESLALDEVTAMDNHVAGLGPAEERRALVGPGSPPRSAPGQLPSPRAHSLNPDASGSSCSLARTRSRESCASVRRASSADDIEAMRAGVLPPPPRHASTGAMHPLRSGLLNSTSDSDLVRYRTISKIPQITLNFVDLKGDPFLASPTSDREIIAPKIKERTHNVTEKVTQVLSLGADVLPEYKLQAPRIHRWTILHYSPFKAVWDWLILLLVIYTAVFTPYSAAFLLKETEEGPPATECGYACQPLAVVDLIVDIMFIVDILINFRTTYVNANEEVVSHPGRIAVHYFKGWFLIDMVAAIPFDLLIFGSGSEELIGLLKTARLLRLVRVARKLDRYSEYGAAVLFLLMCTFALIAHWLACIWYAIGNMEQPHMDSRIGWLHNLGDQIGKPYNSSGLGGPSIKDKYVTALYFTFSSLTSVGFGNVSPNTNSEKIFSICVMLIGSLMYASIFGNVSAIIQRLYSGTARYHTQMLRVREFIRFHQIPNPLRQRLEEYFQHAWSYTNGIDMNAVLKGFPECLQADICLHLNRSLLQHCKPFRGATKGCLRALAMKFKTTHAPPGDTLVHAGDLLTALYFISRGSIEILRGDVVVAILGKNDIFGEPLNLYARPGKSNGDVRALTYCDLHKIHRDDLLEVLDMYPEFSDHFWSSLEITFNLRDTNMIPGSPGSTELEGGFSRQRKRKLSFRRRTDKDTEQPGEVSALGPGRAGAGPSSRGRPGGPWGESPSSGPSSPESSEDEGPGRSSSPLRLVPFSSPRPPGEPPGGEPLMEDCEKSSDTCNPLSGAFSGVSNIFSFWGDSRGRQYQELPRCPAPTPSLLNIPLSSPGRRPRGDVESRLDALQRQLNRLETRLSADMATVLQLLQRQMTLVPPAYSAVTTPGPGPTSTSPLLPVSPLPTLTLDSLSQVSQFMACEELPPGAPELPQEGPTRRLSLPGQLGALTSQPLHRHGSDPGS

| SMILES | hERG current change (%, negative = inhibition) at 10uM |
| --- | --- |
| CN(CC(=O)Nc1ccccc1Cl)C(=O)c1cc(C2CC2)nn1-c1ccccc1 | -18.1% |
| O=C(CN1CCCCC1)Nc1ccccc1 | -1.04% |
| N#C/C(=C\c1ccc(-c2cccc([N+](=O)[O-])c2)o1)C(=O)NCCN1CCOCC1 | -47.2% |
| COc1cc(C(F)(F)F)c(C(=O)N(C)Cc2cc(Cl)cc(Cl)c2)cn1 | -18.9% |
| COc1ccc(C(=O)c2oc3ccc(OC)cc3c2NC(C)=O)cc1 | 27.6% |
| N#CCC(=O)NNC(=S)NC(=O)C(c1ccccc1)c1ccccc1 | 5.41% |
| O=C(NC1CCOC1)c1cc(COc2cccc(C(F)(F)F)c2)on1 (centres unmarked) | 2.06% |
| Cc1ccc(C(=O)NCc2ccccn2)cc1S(=O)(=O)N1CCOCC1 | 8.99% |
| O=C(CCN1C(=O)c2ccccc2C1=O)NNC(=O)c1ccc(Cl)cc1Cl | 6.82% |
| Cc1cc(C(=O)N2CCN(c3ncccn3)CC2)cs1 | -15.6% |
| O=C(Nc1ccc(F)cc1)C(c1ccccc1)N1CCN(S(=O)(=O)c2ccccc2)CC1 (centres unmarked) | -5.63% |
| O=C(CCNC(=O)C1CCN(S(=O)(=O)c2ccc(F)cc2)CC1)NCc1ccccc1 | 2.4% |
| CCC(C)(C)c1ccc(OCC(=O)N(C)C)c(C(C)(C)CC)c1 | -4.24% |
| CCc1ccc(-c2csc3[n+]2CCN3C(C)=O)cc1.[Br-] | -29.1% |
| CC1(C)Cc2c(cnn2-c2ccccc2)C(NC(=O)c2ccc[n+]([O-])c2)C1 (centres unmarked) | 2.3% |
| O=C1CC(c2ccccc2)CC(=NCCO)/C1=C(\O)CCCN1C(=O)c2ccccc2C1=O (centres unmarked) | -71.9% |
| CCN1CCN(Cc2c(O)ccc3c2O/C(=C\c2ccc(C)cc2)C3=O)CC1 | -35.7% |
| O=C(c1ccco1)N1CCCC(c2nc3c(nnn3Cc3cccc(Cl)c3)c(=O)[nH]2)C1 (centres unmarked) | -54.5% |
| O=C(c1ccccc1F)N1CCN(c2ccc([N+](=O)[O-])c(NCc3cccnc3)c2)CC1 | -45.5% |
| CCn1cc(C(=O)N(C)c2ccc(OC)cc2OC)c2cc(OC)c(OC)cc2c1=O | 12.4% |

| SMILES | hERG current change (%, negative = inhibition) at 10uM |
| --- | --- |
| CCSc1nc2ccccc2n1Cc1cccc([N+](=O)[O-])c1 | -69.7% |
| O=C(Nc1ccccc1)C1=C[C@@H](c2ccccc2)C[C@@H](OCc2ccc(CO)cc2)O1 | 2.2% |
| CN(C)S(=O)(=O)c1ccc(N2CCCC2)c(C(=O)Nc2ccccc2OC(F)F)c1 | -54.2% |
| O=C(c1ccco1)N1CCN(Cc2cc(=O)c(OCc3ccc([N+](=O)[O-])cc3)co2)CC1 | -76.2% |
| COc1ccc(CCNc2nc(-c3cccnc3)nc3ccccc23)cc1OC | -1.54% |
| CC1CC(NS(=O)(=O)c2cc3c4c(c2)CCN4C(=O)CC3)CC(C)(C)C1 (centres unmarked) | -63.1% |
| Cc1ccccc1Nc1nc(-c2sc(NC(=O)c3ccco3)nc2C)cs1 | 23.6% |
| COc1cc(C(=O)Nc2ccc3c(c2)ncn3C(C)(C)C)cc(OC)c1OC | 9.04% |
| O=c1cc(CN2CCN(Cc3ccccc3)CC2)c2cc3c(cc2o1)CCC3 | -51% |
| CCOc1ccc(N2C(=O)CC(NCCc3c[nH]c4ccccc34)C2=O)cc1 (centres unmarked) | 1.45% |
| COc1cccc(C(=O)NCCS(=O)(=O)NCc2ccc(Cl)cc2)c1 | -36.5% |
| CCN(CC(=O)NCc1ccc(F)cc1)C(=O)C(C)Oc1cccc(Cl)c1 (centres unmarked) | -54.4% |
| CNC(=O)NC(=O)CSc1nnc(-c2ccco2)n1Cc1ccccc1 | -8.53% |
| CC1CCCN(c2ccc(F)cc2N)C1.Cl (centres unmarked) | 11.2% |
| Cn1ncc(Cl)c1C(=O)N/N=C/c1cccc(OC2CSC2)c1 | 8.77% |
| CN(C)S(=O)(=O)c1ccc(N2CCCC2)c(C(=O)NNC(=O)COc2ccccc2Cl)c1 | -30.3% |
| CCN(CC)S(=O)(=O)c1ccc(N2Cc3ccccc3C2=N)cc1 | -40.5% |
| Cc1ccc(SCC(=O)Nc2cccc(C(=O)NC(C)(C)C)c2)cc1 | 4.17% |
| CCc1ccc(-c2cn3c(n2)SCC3)cc1 | 4.12% |
| [2H]c1c([2H])c([2H])c(-c2nc(N3CCCCCC3)sc2C(=O)c2ccccc2)c([2H])c1[2H] | -2.19% |

| SMILES | hERG current change (%, negative = inhibition) at 10uM |
| --- | --- |
| O=C(NC1CC(=O)N(c2ccc(Cl)cc2)C1)C1CC1 (centres unmarked) | -18.2% |
| Cc1nc(C)c(C(=O)C2=C(O)C(=O)N(CCN3CCOCC3)C2c2cccs2)s1 (centres unmarked) | 5.12% |
| CCOC(=O)N1CCN(C(=O)c2cc3cc(Cl)ccc3[nH]2)CC1 | -15.7% |
| Cc1nc2c(C)cccn2c(=O)c1NC(=O)COc1ccccc1 | -12.1% |
| CCc1ccc(CN2CCCC(CNS(=O)(=O)c3ccc(OC)cc3)C2)cc1 (centres unmarked) | -69.8% |
| COc1ccc(-n2nc(C(=O)NCC(=O)NC(C)C)c3ccccc3c2=O)c(OC)c1 | 11.3% |
| CCn1c(C(=O)N2CCC(C(=O)NCc3ccc(OC)cc3)CC2)cc2sccc21 | -41.9% |
| CCOC(=O)C1C(=O)C=C(c2ccc(Br)cc2)CC1c1ccco1 (centres unmarked) | -23.2% |
| CCOc1ccc2nc(NC(=O)c3ccccn3)sc2c1 | 6.42% |
| CCOC(=O)c1ccc(S(=O)(=O)NCCN(CC)CC)cc1.Cl | 11.4% |
| CCOc1ccc(N2C(=O)CC(NCCNc3ccc([N+](=O)[O-])cn3)C2=O)cc1 (centres unmarked) | -77.5% |
| COc1ccc(CNCCCSc2ncccn2)cc1OC.Cl | 11.9% |
| Cc1ccc(C)c(OCC(O)CN2CCc3ccccc3C2)c1C.Cl (centres unmarked) | -65.3% |
| CC(=O)Nc1ccc(S(=O)(=O)N2CCSC2)cc1 | 1.65% |
| Cc1ccccc1OCC(O)Cn1c(NCc2ccco2)nc2c1c(=O)n(C)c(=O)n2C (centres unmarked) | -52.1% |
| Cc1ccc(CN(C(=O)COc2ccc(Br)cc2)C2CCS(=O)(=O)C2)o1 (centres unmarked) | -33.5% |
| CC(=O)N1CCN(c2ccc(NC(=O)c3cccc(OCc4ccccc4)c3)cc2)CC1 | 7.06% |
| COc1ccccc1NC(=O)c1cnc(SC)nc1 | 19.2% |
| Cc1nc2sc(-c3ccccc3)nn2c(=O)c1Br | -1.74% |
